Read-out in test [1]: Interleukin-1 alpha (IL1a), IL1A (gene 3552)
Briefly: BSK_KF3CT_IL1a: BioMAP Diversity Plus: KF3CT Assay for Interleukin-1 alpha (IL1a) Biomarker Activity (AID 2283070). Particulars: primary human keratinocytes with fibroblasts; actives raise or lower the signal. The gist of the method: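 Readout is IL-1a level by ELISA, compared bidirectionally with DMSO as baseline. Cells: human keratinocytes co-cultured with foreskin fibroblasts, harvested 24 h post-dose.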

Read-out in test [2]: TIMP metallopeptidase inhibitor 2 (TIMP2), TIMP2 (gene 7077)
Briefly: BSK_KF3CT_TIMP2: BioMAP Diversity Plus: KF3CT Assay for TIMP metallopeptidase inhibitor 2 (TIMP2) Biomarker Activity (AID 2283071). The conditions noted are these: primary human keratinocytes with fibroblasts; actives raise or lower the signal. The essentials: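 ELISA readout of TIMP-2 in keratinocyte plus foreskin fibroblast co-cultures (human skin primary cells), 24 h post-dose. Gain or loss of signal fitted relative to DMSO.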

Read-out in test [3]: Transforming growth factor beta 1 (TGFb1), TGFB1 (gene 7040)
Put plainly: BSK_KF3CT_TGFb1: BioMAP Diversity Plus: KF3CT Assay for Transforming growth factor beta 1 (TGFb1) Biomarker Activity (AID 2283072). Particulars: primary human keratinocytes with fibroblasts; actives raise or lower the signal. The gist of the method: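 Read-out: ELISA for TGF-b1 in keratinocyte/foreskin fibroblast human skin co-culture, 24 h after dosing; bidirectional curve fit vs DMSO baseline; gain or loss of signal scored.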

Read-out in test [4]: C-C motif chemokine 2 (Homo sapiens) (UniProt P13500)
Briefly: BSK_KF3CT_MCP1: BioMAP Diversity Plus: KF3CT Assay for Monocyte Chemoattractant Protein 1 (MCP1/CCL2) Biomarker Activity (AID 2283073). Particulars: primary human keratinocytes with fibroblasts; actives raise or lower the signal. The gist of the method:
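KF3CT skin co-culture (keratinocytes/foreskin fibroblasts), 24 h post-dose; MCP-1 by ELISA; gain/loss of signal fit bidirectionally vs DMSO baseline.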

Read-out in test [5]: Matrix Metallopeptidase 9 (MMP9), MMP9 (gene 4318)
Briefly: BSK_KF3CT_MMP9: BioMAP Diversity Plus: KF3CT Assay for Matrix Metallopeptidase 9 (MMP9) Biomarker Activity (AID 2283074). The conditions noted are these: primary human keratinocytes with fibroblasts; actives raise or lower the signal. The gist of the method: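 Values come from bidirectional fitting relative to DMSO of MMP-9 levels, which were measured by ELISA. Measurements were taken 24 h after chemical dosing of a keratinocyte and foreskin fibroblast co-culture.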

Read-out in test [6]: urokinase plasminogen activator (uPA), PLAU (gene 5328)
Put plainly: BSK_KF3CT_uPA: BioMAP Diversity Plus: KF3CT Assay for urokinase plasminogen activator (uPA) Biomarker Activity (AID 2283075). The conditions noted are these: primary human keratinocytes with fibroblasts; actives raise or lower the signal. The essentials: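 Values derive from bidirectional fitting against DMSO controls. Keratinocyte/foreskin fibroblast co-cultures received chemical; 24 h later uPA was detected by ELISA, with SRB total-protein staining in parallel wells for overt cytotoxicity.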

Read-out in test [7]: CD40, CD40 (gene 958)
Briefly: BSK_LPS_CD40: BioMAP Diversity Plus: LPS Assay for CD40 Biomarker Activity (AID 2283076). Particulars: primary human HUVEC with PBMC; actives raise or lower the signal. The essentials: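 ELISA readout of CD40 in HUVEC/PBMC co-culture (BSK_LPS system), 24 h post-dosing; bidirectional curve fit, DMSO baseline; parallel SRB total-protein staining for cytotoxicity.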

Read-out in test [8]: E-selectin (Homo sapiens) (UniProt P16581)
Briefly: BSK_LPS_Eselectin: BioMAP Diversity Plus: LPS Assay for Eselectin Biomarker Activity (AID 2283077). Particulars: primary human HUVEC with PBMC; actives raise or lower the signal. The essentials:
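ELISA readout of E-selectin, 24 h post-dose, HUVEC + PBMC co-culture (LPS system). Gain or loss of signal vs DMSO baseline, bidirectional fit.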

Read-out in test [9]: Interleukin-8 (IL8), CXCL8 (gene 3576)
Briefly: BSK_LPS_IL8: BioMAP Diversity Plus: LPS Assay for Interleukin-8 (IL8) Biomarker Activity (AID 2283078). Particulars: primary human HUVEC with PBMC; actives raise or lower the signal. The essentials:
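HUVEC + PBMC co-culture, LPS-activated; test chemicals dosed, IL-8 read by ELISA at 24 h. Bidirectional curve fit vs DMSO baseline (gain or loss of signal).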

Test [10] can be described thus: BSK_LPS_SRB: Viability Assessment in the BioMAP Diversity Plus: LPS Assay (AID 2283079).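 Also: total protein by sulforhodamine B absorbance as a cytotoxicity measure; measured one day after compound addition; fitted in both directions against DMSO so loss or gain of signal counts.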 Particulars: primary human HUVEC with PBMC. The gist of the method:
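HUVEC + PBMC co-culture, LPS-stimulated; compound 24 h. 10% TCA fix, 0.1% SRB stain, A560. Bidirectional fit vs DMSO.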

Read-out in test [11]: Interleukin-1 alpha (IL1a), IL1A (gene 3552)
Briefly: BSK_LPS_IL1a: BioMAP Diversity Plus: LPS Assay for Interleukin-1 alpha (IL1a) Biomarker Activity (AID 2283080). The conditions noted are these: primary human HUVEC with PBMC; actives raise or lower the signal. The essentials: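 HUVEC/PBMC co-culture, LPS system; 24 h after dosing; IL-1a by ELISA; gain or loss of signal fitted bidirectionally vs DMSO baseline.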

Read-out in test [12]: Monocyte Chemoattractant Protein-1 (MCP1), CCL2 (gene 6347)
Put plainly: BSK_LPS_MCP1: BioMAP Diversity Plus: LPS Assay for Monocyte Chemoattractant Protein-1 (MCP1) Biomarker Activity (AID 2283081). The conditions noted are these: primary human HUVEC with PBMC; actives raise or lower the signal. The essentials:
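ELISA read-out of MCP-1 after 24 h chemical dosing of a human umbilical vein endothelial cell/peripheral blood mononuclear cell co-culture stimulated with LPS. Gain or loss of signal fitted relative to DMSO controls.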

Test [13] can be described thus: BSK_LPS_PGE2: BioMAP Diversity Plus: LPS Assay for Prostaglandin E2 (PGE2) Biomarker Activity (AID 2283082). Particulars: primary human HUVEC with PBMC; actives raise or lower the signal. The essentials: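 ELISA read-out of PGE2 from human umbilical vein endothelial cells co-cultured with peripheral blood mononuclear cells under LPS, 24 h post-dose. Gain or loss of signal scored relative to DMSO baseline.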

Read-out in test [14]: Macrophage colony-stimulating factor (MCSF), CSF1 (gene 1435)
Put plainly: BSK_LPS_MCSF: BioMAP Diversity Plus: LPS Assay for Macrophage colony-stimulating factor (MCSF) Biomarker Activity (AID 2283083). Particulars: primary human HUVEC with PBMC; actives raise or lower the signal. The gist of the method:
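HUVEC + PBMC co-culture (human primary), 24 h post-dose; M-CSF by ELISA; gain/loss of signal fitted bidirectionally vs DMSO baseline.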

Read-out in test [15]: Tissue Factor, F3 (gene 2152)
Briefly: BSK_LPS_TissueFactor: BioMAP Diversity Plus: LPS Assay for Tissue Factor Biomarker Activity (AID 2283084). The conditions noted are these: primary human HUVEC with PBMC; actives raise or lower the signal. The essentials:
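HUVEC/PBMC co-culture, LPS-activated; CD142 ELISA read 24 h post-dose; bidirectional curve fit vs DMSO negative control.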

Read-out in test [16]: Tumor necrosis factor (Homo sapiens) (UniProt P01375)
Put plainly: BSK_LPS_TNFa: BioMAP Diversity Plus: LPS Assay for Tumour Necrosis Factor alpha (TNFa) Biomarker Activity (AID 2283085).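 As to AC50: TNFa protein level quantified by ELISA in the co-culture.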 Particulars: primary human HUVEC with PBMC; actives raise or lower the signal. The essentials:
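HUVEC/PBMC co-culture, LPS-stimulated; 24 h post-dose; TNFa by ELISA; gain or loss of signal fitted bidirectionally vs DMSO baseline.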

Read-out in test [17]: Vascular cell adhesion molecule 1 (VCAM1), VCAM1 (gene 7412)
Put plainly: BSK_LPS_VCAM1: BioMAP Diversity Plus: LPS Assay for Vascular cell adhesion molecule 1 (VCAM1) Biomarker Activity (AID 2283086). Particulars: primary human HUVEC with PBMC; actives raise or lower the signal. The essentials:
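ELISA read-out of VCAM-1 at 24 h post-dosing in an LPS-driven HUVEC/PBMC primary human co-culture; gain or loss of signal fitted bidirectionally against DMSO baseline. Cytotoxicity tracked in parallel cultures by SRB total-protein staining.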

Read-out in test [18]: CD38, CD38 (gene 952)
Put plainly: BSK_SAg_CD38: BioMAP Diversity Plus: SAg Assay for CD38 Biomarker Activity (AID 2283087). The conditions noted are these: primary human HUVEC with PBMC; actives raise or lower the signal. The essentials: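 Measures CD38 on a human endothelial/PBMC co-culture driven by SEB and TSST-1, 24 h after compound exposure, using ELISA with fluorescence detection; DMSO defines baseline for bidirectional curve fitting.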

Read-out in test [19]: CD40, CD40 (gene 958)
Put plainly: BSK_SAg_CD40: BioMAP Diversity Plus: SAg Assay for CD40 Biomarker Activity (AID 2283088). Particulars: primary human HUVEC with PBMC; actives raise or lower the signal. The gist of the method:
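HUVEC/PBMC co-culture, 24 h post-dose; CD40 by ELISA, fluorescence intensity; bidirectional fit vs DMSO negative control.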

Read-out in test [20]: CD69, CD69 (gene 969)
Briefly: BSK_SAg_CD69: BioMAP Diversity Plus: SAg Assay for CD69 Biomarker Activity (AID 2283089). Particulars: primary human HUVEC with PBMC; actives raise or lower the signal. The essentials:
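HUVEC co-cultured with PBMC were dosed with chemical, and CD69 was measured by ELISA with fluorescence read-out 24 h later. Bidirectional curve fitting used DMSO as negative control and activity baseline.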

Calls of active or inactive are those of the source. The calls were made as follows: active = hit-call score of the fitted dose curve at least 0.9, where 1 is the maximum; inactive = score below 0.9.

Sequence of Tumor necrosis factor (Homo sapiens) (P01375 whole entry, looked up): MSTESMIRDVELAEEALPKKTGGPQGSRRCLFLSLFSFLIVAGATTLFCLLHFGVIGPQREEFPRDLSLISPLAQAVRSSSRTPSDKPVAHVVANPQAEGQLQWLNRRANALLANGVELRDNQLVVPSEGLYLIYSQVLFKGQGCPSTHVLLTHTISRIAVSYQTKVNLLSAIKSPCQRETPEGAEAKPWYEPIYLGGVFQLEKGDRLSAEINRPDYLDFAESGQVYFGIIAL
Sequence of E-selectin (Homo sapiens) (P16581 whole entry, looked up): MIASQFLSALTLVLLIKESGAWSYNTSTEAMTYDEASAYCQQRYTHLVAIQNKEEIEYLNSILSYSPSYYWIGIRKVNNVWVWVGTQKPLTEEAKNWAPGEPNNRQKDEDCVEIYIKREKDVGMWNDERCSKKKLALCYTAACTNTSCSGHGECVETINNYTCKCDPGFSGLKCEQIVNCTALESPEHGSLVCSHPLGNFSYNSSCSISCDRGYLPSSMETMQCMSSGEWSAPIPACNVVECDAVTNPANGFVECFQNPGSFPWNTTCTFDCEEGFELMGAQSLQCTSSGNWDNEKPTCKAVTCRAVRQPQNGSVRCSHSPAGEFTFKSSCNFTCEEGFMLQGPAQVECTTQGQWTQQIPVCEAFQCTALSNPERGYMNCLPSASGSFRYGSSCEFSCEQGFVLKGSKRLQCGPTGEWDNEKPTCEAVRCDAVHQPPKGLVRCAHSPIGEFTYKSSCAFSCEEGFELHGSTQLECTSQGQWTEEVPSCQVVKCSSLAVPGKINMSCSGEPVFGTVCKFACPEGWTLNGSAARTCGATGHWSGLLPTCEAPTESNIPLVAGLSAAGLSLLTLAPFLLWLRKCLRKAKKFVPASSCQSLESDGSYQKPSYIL

As for `CCOP(=S)(OCC)Oc1cc(C)nc(C(C)C)n1`, the result in test [1], in test [2], in test [3], in test [4], in test [5] and in test [6] was inactive. The result in test [7], in test [8], in test [9], in test [10], in [11] and in test [12] was inactive. Moreover, the outcome in test [13], in test [14], in [15], in [17], in [18] and in test [19] was inactive. Moreover, the result in test [20] was inactive. Further, the concentration at half-maximal activity (AC50) (as a rule, the concentration giving half of the maximal activity seen) in test [16] is 20 µM (active).
In the case of `CCc1cnc(C2=NC(C)(C(C)C)C(=O)N2)c(C(=O)O)c1` (stereo not given), the outcome in test [1], in test [2], in [3], in test [4], in test [5] and in test [6] was inactive. Besides, the outcome in test [7], in test [8], in [9], in test [10], in [11] and in test [12] was inactive. Besides, the outcome in [13], in [14], in [15], in [16], in test [17] and in test [18] was inactive. Moreover, the result in [19] and in test [20] was inactive.
Take `CSc1nc(NC(C)C)nc(NC(C)C)n1`: the outcome in test [1], in [2], in test [3], in test [4], in test [5] and in test [6] was inactive. In addition, the outcome in test [7], in test [8], in test [9], in [10], in test [11] and in test [12] was inactive. Also, the result in [13], in test [14], in [15], in test [17], in [18] and in test [19] was inactive. Moreover, the outcome in [20] was inactive. In test [16], the AC50 was 4.47 µM (active).
